Assay outcomes deposited in PubChem BioAssay by National Center for Advancing Translational Sciences (NCATS).
CHX counter – counter-screen for Shiga toxin inhibitors: cycloheximide protein synthesis inhibition; cell reporter, cycloheximide protein synthesis inhibition counterscreen; max response, %; 12% of 300,000 active; in the data active means max response mostly above about 13%, no sharp cut-off; inactive means mostly below about 14%; further: read at 38.3 µM for the half of the compounds with a filed dose
Lassa entry inh – blocks Lassa virus binding to or entry into cells; 1.2% of 300,000 active; Potency, µM (highest dose often 37.9 µM), usual class: inhibitors; Lassa virus pseudotype entry inhibition, cell reporter; calls by dose curve; tested in HEK293 cells; further: nearly all actives have a fitted effect of over 50% in size
Shiga inhibitor – inhibitors of Shiga toxin in Vero cells. 9.2% of 290,000 active. Vero cells, Shiga toxin protein synthesis inhibition reporter. inhibition, % at 38.7 µM. AID 2315; in the data active means inhibition mostly above about 28%, no sharp cut-off; inactive means mostly below about 43%
MARV entry inh – Marburg virus entry inhibition. 1.8% of 300,000 active. Marburg virus pseudotyped entry inhibition, cell reporter. Potency, µM (titrated, usually from 37.8 µM), actives largely listed as inhibitors; calls by dose curve; tested in HEK293 cells
Each line names hits and unclear results; the compound was inactive in the other large screens; ! = not confirmed by another sample. Sampled rows, rich in hits. Any-hit rate of the full collection: about 12%.

Cc1nc2c(-c3ccccc3)cnn2c(N)c1-c1ccccc1	Lassa entry inh inconclusive, MARV entry inh inconclusive
O=C(Nc1ccccc1)c1nccn1Cc1ccc(F)cc1	CHX counter 28, Shiga inhibitor 64 (no result: Lassa entry inh, MARV entry inh)
Brc1ccc(NCc2cccc3ccccc23)nc1	CHX counter 27, MARV entry inh inconclusive
COc1ccc(OC(=O)COc2cccc(C)c2)cc1	none
COc1ccc(NC(=O)Nc2nnc(-c3ccncc3)s2)cc1	MARV entry inh inconclusive
CC1(c2ccccn2)Nc2ccccc2-c2nc3ccccc3n21 (stereo not given)	none
O=C(CCOc1ccccc1)Nc1nnc(-c2ccc3c(c2)OCCO3)o1	CHX counter 21
Cc1c(OCc2ccc([N+](=O)[O-])cc2)ccc2c3c(c(=O)oc12)CCC3	CHX counter 31, Lassa entry inh inconclusive, MARV entry inh inconclusive
CCN(CC)S(=O)(=O)c1cc(C(=O)NC2CCCCC2)ccc1C	CHX counter 42, Lassa entry inh inconclusive, Shiga inhibitor 104, MARV entry inh inconclusive
COc1cc(OC)cc(-c2nnc(SCc3c(F)cccc3Cl)o2)c1	CHX counter 43.7, Shiga inhibitor 81.0
COc1ccc(/C(C)=N/Nc2nc3ccccc3nc2C)cc1OC	CHX counter 34, Shiga inhibitor 57
Cc1ccc(CC(=O)NCCCn2ccnc2)cc1	none
OCCn1c(Cl)nc2ccccc21	none
COc1ccc(N2CCN(C(=O)C3CCC(Cn4c(=S)[nH]c5ccccc5c4=O)CC3)CC2)cc1 (stereo not given)	MARV entry inh 10.3µM
C=CCNc1nc(Nc2ccccc2F)nc(OCC)n1	CHX counter 47, Shiga inhibitor 123
CNc1nc2ccccc2n1CC(=O)c1ccccc1	CHX counter 21.7, Lassa entry inh inconclusive
Cc1ccc(CNC(=O)c2ccc(CS(=O)(=O)Cc3ccc(F)cc3)o2)cc1	none (no result: CHX counter, Shiga inhibitor, MARV entry inh)
Fc1ccccc1NC(=S)NCCc1ccccc1	CHX counter 39, Shiga inhibitor 59, MARV entry inh inconclusive
CC(C)(C)CN1CCC(Oc2cccc(C(=O)NCCCOc3cccnc3)c2)CC1	none (no result: Lassa entry inh, MARV entry inh)
COC(=O)c1ccccc1NC(=O)CCCn1c(=O)c2cccn2c2cccnc21	none (no result: CHX counter, Shiga inhibitor, MARV entry inh)
C=C1SC(=Nc2ccccc2Cl)N(C(=O)c2sc3ccccc3c2Cl)C1(C)C	CHX counter 50, Lassa entry inh inconclusive, Shiga inhibitor 99, MARV entry inh inconclusive
c1ccc(C2CC(c3cccs3)=NN2c2ccccc2)cc1 (stereo not given)	CHX counter 33, Lassa entry inh inconclusive, Shiga inhibitor 94, MARV entry inh inconclusive
c1ccc2oc(-c3csc(NCC4CCCO4)n3)cc2c1 (stereo not given)	CHX counter 30, Lassa entry inh inconclusive, Shiga inhibitor 74, MARV entry inh inconclusive
O=C(CSc1nc2ccc(Cl)cc2[nH]1)c1cccs1	CHX counter 58, Shiga inhibitor 122 (no result: Lassa entry inh, MARV entry inh)
C/C(=N\Nc1cccc([N+](=O)[O-])c1)c1cc2ccccc2o1	CHX counter 40, Shiga inhibitor 44
O=S(=O)(c1ccccc1)N1CCCc2ccccc21	none (no result: Lassa entry inh, MARV entry inh)
[O-][N+](=Cc1ccccc1)c1ccc(Cl)cc1	Lassa entry inh inconclusive (no result: CHX counter, Shiga inhibitor)
O=C(COC(=O)c1ncc(Cl)c(Cl)c1Cl)NC(=O)c1ccccc1	none (no result: CHX counter, Shiga inhibitor)
c1ccc(SCc2nc(-c3cccnc3)no2)cc1	CHX counter 36, Lassa entry inh inconclusive, Shiga inhibitor 108, MARV entry inh inconclusive
Cc1ccc(NC(=O)C2CC(O)CN2C(=O)OCc2ccccc2)cc1C (stereo not given)	none (no result: Lassa entry inh, MARV entry inh)
Cc1ccc(NC(=S)N2CCCN(Cc3ccc(F)cc3)C2)c(C)c1	MARV entry inh inconclusive
COc1cccc(C(=O)Nc2ccc(NC(=O)C(C)(C)C)cn2)c1	CHX counter 12.0, Lassa entry inh 7.08µM, Shiga inhibitor 41.1, MARV entry inh 12.6µM
COc1ccc(C(=O)Nc2ccnn2C2CCN(C(=O)CCC(F)(F)F)CC2)cc1	CHX counter 24, Shiga inhibitor 42 (no result: Lassa entry inh, MARV entry inh)
Cc1ccc(S(=O)(=O)CCC(=O)OCC(=O)Nc2cc(S(=O)(=O)N3CCOCC3)ccc2C)cc1	none (no result: CHX counter, Shiga inhibitor)
Cc1ccc(CN2CCC(n3nccc3NC(=O)CCOc3ccccc3)CC2)cc1C	none (no result: Lassa entry inh, MARV entry inh)
COC(=O)c1ccc(N2CN=C(c3ccc(C)cc3)NC2=S)cc1	Lassa entry inh inconclusive
CCOc1ccc(NCc2cccn2-c2nnc(N3CCC(C(=O)NCCCN4C(C)CCCC4C)CC3)s2)cc1 (stereo not given)	MARV entry inh inconclusive
O=C(NC1CCCCC1)NC1CC2CCC(C1)N2Cc1nnnn1Cc1ccc2c(c1)OCO2 (stereo not given)	Lassa entry inh inconclusive
Cc1ccccc1CNC(=O)CCNS(=O)(=O)c1ccc(OC(F)(F)F)cc1	none (no result: CHX counter, Shiga inhibitor)
COc1ccc(C2CC(O)(c3ccccc3)Oc3cc(OC)cc(OC)c32)cc1 (stereo not given)	CHX counter 22! (no result: Lassa entry inh, MARV entry inh)
Cc1ccc(C(=O)CNc2ccc(Cl)cc2)cc1	CHX counter 41.9, Shiga inhibitor 86.0
Cc1ccc(-c2cn3nc(C)c(C)nc3n2)cc1	CHX counter 24, Lassa entry inh inconclusive, Shiga inhibitor 32, MARV entry inh 0.28µM
CC(C)n1nnc(-c2ccc(OCc3ccccc3F)cc2)n1	CHX counter 26.3 (no result: Lassa entry inh, Shiga inhibitor, MARV entry inh)
CSCCNC(=O)c1ccc(OC2CCN(CCc3ccccc3)CC2)cc1	CHX counter 14.6 (no result: Lassa entry inh, MARV entry inh)
CC1COC(C)(CC(=O)NN2C(=O)c3ccccc3C2=O)O1 (stereo not given)	none
Cc1cccc(NC(=O)c2cnn(C)c2)c1C	none
COc1ccc(C(=O)C(OC(=O)c2ccccc2)c2ccccc2)cc1 (stereo not given)	CHX counter 49, Lassa entry inh inconclusive, Shiga inhibitor 104, MARV entry inh inconclusive
CCCC(=O)Nc1nnc(-c2ccco2)s1	CHX counter 40, Shiga inhibitor 58, MARV entry inh inconclusive
CC1Cc2ccccc2N1CC(=O)NC(c1ccccc1)c1ccccc1 (stereo not given)	none
CC1(C)N=C(SCc2ccc(F)cc2)c2ccccc2N1	none (no result: CHX counter, Shiga inhibitor, MARV entry inh)
COc1cccc(-c2cc(C(=O)NCc3ccc(F)cc3)no2)c1	none (no result: CHX counter, Shiga inhibitor)
N/C(=N\OC(=O)c1ccco1)c1ccccn1	CHX counter 44.0, Shiga inhibitor 94.6 (no result: Lassa entry inh, MARV entry inh)
Cc1ccc(N=C2CCCN2Cc2ccccc2)c(C#N)c1	CHX counter 17.5, Shiga inhibitor active, MARV entry inh inconclusive
Cc1ccc(-c2nnc(Nc3ccc(O)cc3)c3ccccc23)cc1S(=O)(=O)N1CCN(C)CC1	none (no result: CHX counter, Shiga inhibitor)
CSc1ncccc1C(=O)OCC(=O)Nc1ccc2c(c1)OCO2	Shiga inhibitor 35
COc1ccc(-c2nc3ncccn3c2Nc2ccc3c(c2)OCCO3)cc1	none (no result: Lassa entry inh)
C=Cc1ccc2c(c1)OCCOCCOCCOCCOCCO2	none
Cc1cc(NC(=O)C(C)SCC(=O)OCC(=O)N(C)c2ccccc2)no1 (stereo not given)	MARV entry inh inconclusive (no result: CHX counter, Shiga inhibitor)
COc1cccc(NC2=C(C#N)C(=O)NC(c3cccc(OC)c3O)S2)c1 (stereo not given)	CHX counter 19 (no result: Lassa entry inh, MARV entry inh)
O=C1C(=O)N(C2CCNCC2)CCN1Cc1ccccc1	none (no result: CHX counter, Shiga inhibitor, MARV entry inh)
Cc1cc(C(=O)NN=Cc2ccc(OC(=O)c3ccco3)cc2)c(C)o1	MARV entry inh inconclusive (no result: CHX counter, Shiga inhibitor)
